Tgondii IFNg: T. gondii growth inhibition with IFN-gamma, primary screen, cell-based; Toxoplasma gondii growth in IFN-gamma-treated host cells; hits give low values; activity change, negative = inhibition, % (concentration not given with the values); 69,000 compounds, 3.8% hits; in the data active = activity change below about -70%, passing the limit was not always enough;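 also: host cells are HeLa cells infected with Toxoplasma gondii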
* = called active by the depositor; i = inactive; ! = not active in a repeat. Many of the other results were omitted from the sample, so hits are more common in it than they were.

SMILES | Tgondii IFNg
O=S(=O)(NCC(c1cccnc1)c1c[nH]c2ccccc12)c1ccc2c(c1)CCCC2 (stereo unspecified) | 19
O=C(CC(=O)c1ccccc1O)c1ccc(F)cc1 | -109*
CCOc1ccc(-c2nc(CN(c3ccccc3)S(=O)(=O)c3ccccc3)c(C)o2)cc1 | -32
COc1ccccc1OCc1cc(C(=O)N(C)Cc2cc(C)no2)no1 | -9
c1ccc(-c2[nH]nc(-c3cccnc3)c2-c2nc3ccccc3[nH]2)cc1 | 14
Cc1ccc(OCC(=O)N[C@@H]2C[C@H]3C(=O)N(C)CC(=O)N3C2)cc1C | 2
COc1ccccc1-c1cccc(C(=O)N[C@H]2COC[C@@H]2OC)c1 | -1
CC(=O)c1ccc(-c2ccc(N)c(C(=O)c3ccccc3)c2)cc1 | -85*
O=C(c1nc(-c2cccc(F)c2)n2c1CCCCC2)N1CCN(c2ccccc2)CC1 | -12
O=C(NCc1ccncc1)C1CNCCN1C(=O)C1CCCCCC1 (stereo unspecified) | 2
Cc1onc(-c2c(F)cccc2Cl)c1C1=NCCO1 | 11
CC(C)(C)C1CCc2nc(-c3cccnc3)nc(Nc3cccc(C(F)(F)F)c3)c2C1 (stereo unspecified) | -73*
CCS(=O)(=O)Nc1ccc(C(=O)NCc2cnn3ccccc23)cc1 | 8
CCN1C(=O)CCc2cc(NS(=O)(=O)c3cccc(C)c3)ccc21 | -43
CCC(CO)N(Cc1ccco1)C(=O)c1cccn1C (stereo unspecified) | -1
CCn1cc2c(n1)CN(C(=O)COC)CC2COC (stereo unspecified) | 25
c1cc(-c2nccn2CC2CCCOC2)c2nonc2c1 (stereo unspecified) | 9
Cc1cc(N2C[C@@H]3[C@H](C2)[C@H]2CC[C@@H]3O2)nc(-c2ccccc2)n1 | -6
Cc1cc(C)n(CCC(=O)N2CCCC2c2ccccc2C)c(=O)n1 (stereo unspecified) | 3
CNC(=O)c1cccc(NCC(=O)NCCc2ccc(OC)c(OC)c2)c1 | 15
COCc1ncc(CN2CCN(c3cccc(C(C)C)n3)CC2)cn1 | 6
CCc1ccc(-c2c(-c3ccccc3)ncn2CCS(C)(=O)=O)nc1 | 1
COc1cccc(-c2nc(Cn3ccn4nc(-c5cccs5)cc4c3=O)c(C)o2)c1OC | -97*
C[C@H]1[C@H](C)CC[C@]2(C(=O)O)CC[C@]3(C)C(=CC[C@@H]4[C@@]5(C)CC[C@H](O)C(C)(C)[C@@H]5CC[C@]43C)[C@H]12 | -79*
O=C(COCc1ccccc1)NCc1cnn2ccccc12 | -30
SMILES | Tgondii IFNg
COC(=O)c1c(NCCC(C)C)c2cccc(Cl)c2[nH]c1=O | -85*
CCOCC1CN(Cc2cc(C)on2)Cc2cn(C)nc21 (stereo unspecified) | -34
Cc1ccc(-c2nc(Cn3nnc(C(=O)NCc4ccncc4)c3C)c(C)o2)cc1 | 72
Cn1cc(C2c3nc[nH]c3CCN2Cc2cccn2-c2nccs2)cn1 (stereo unspecified) | -30
CCCNC(=O)c1nc(Nc2ccc(CC)cc2)c2ccccc2n1 | -83*
CN(c1ccccc1)c1ccc2ccc(C(=O)CCN3CCOCC3)cn12 | 238
COc1ccc(CN2CCN(Cc3ccc(Cl)cc3)CC2)c(F)c1F | -41
COCCN1CCc2cc(C(=O)NC(C)C)c(N(C)C)nc2CC1 | -1
Cc1cccc(C)c1CN1CCCC(CNC(=O)c2cnccn2)C1 (stereo unspecified) | -3
CS(=O)(=O)CCNCc1ccc(-c2ccc3ncnc(Nc4ccc(OCc5cccc(F)c5)c(Cl)c4)c3c2)o1 | -81*
NC(=O)c1cc(-c2ccnc3[nH]ccc23)ccc1Cl | -89*
CCN1c2cc(C)ccc2-n2cccc2C12CCN(C(=O)NC(C)C)CC2 | -16
Fc1cccc(CNCc2ccccc2)c1 | 0
CC(C)c1ccc(NC(=O)c2csc(Cc3c(Cl)cccc3Cl)n2)cc1 | -84*
O=S(=O)(NCCc1csc(-c2cccc(F)c2)n1)c1ccccc1Cl | 15
CCOc1ccc(C(=O)N2CCC(C)CC2)cc1 | 13
CC(C)NC(=O)CN1C[C@H](C(=O)N(C)C)[C@]2(COc3ccccc3C(=O)N2)C1 | -14
CCSc1nnc(NC(=O)CCc2ccc(C)o2)s1 | 19
Oc1cccc(CN2CCN(c3nccc(CCC(F)(F)F)n3)CC2)c1 | -6
COc1cccc(C#Cc2ccc3c(c2)O[C@@H](CN(C)C(=O)CN2CCOCC2)[C@@H](C)CN([C@H](C)CO)S3(=O)=O)c1 | -42
CN(C)CC[C@H](CSc1ccccc1)Nc1ccc(S(=O)(=O)NC(=O)c2ccc(N3CCN(Cc4ccccc4-c4ccc(Cl)cc4)CC3)cc2)cc1[N+](=O)[O-] | -76*
CSc1cccc(CN(C(=O)c2cccn2C)C(C)C)c1 | -43
COC(=O)[C@@H]1C[C@@H](NC(=O)NCc2ccccc2F)CN1C | -6
CCCc1cc2c(cc1NC(=O)CCn1cnc3sc(C)c(C)c3c1=O)OCO2 | -37
C/C=C/c1ccc(C2[C@@H]3CN(C(=O)NC4CCCCC4)C[C@H]2N3)cc1 (stereo partly specified) | -22
SMILES | Tgondii IFNg
COc1ccc(-c2ccc3[nH]nc(N)c3c2)cn1 | -73*
CC(C)c1ccc(NC(=O)CSc2nnc(CSc3cccs3)n2C)cc1 | -21
CCCCSc1nc2sc3c(c2c(=O)n1-c1ccc(C)cc1)CCC3 | -19
CC1=C(C(=O)NCCCN2CC(C)CC(C)C2)C2(CCCCCC2)OC1=O (stereo unspecified) | 58
O=C1NCC(c2ccccc2)Oc2ccccc21 (stereo unspecified) | -27
COc1cc(-c2nc3ccccc3n2C)cc(OC)c1OC | 2
C[C@@H]1CCCCO[C@H](CN(C)S(=O)(=O)c2ccc(Cl)cc2)[C@H](C)CN([C@@H](C)CO)C(=O)c2cc(NC(=O)Nc3ccc(C(F)(F)F)cc3)ccc2O1 | -56
C=CCOC1CC2(CCN(C(=O)c3ccnnc3)CC2)C1 | 7
CCN1c2cc(C)ccc2-n2cccc2C12CCN(C(=O)Nc1ccccc1Cl)CC2 | -110*
COC(=O)c1sccc1NC(=O)c1nc(-c2ccc(C)cc2)n2c1CCCCC2 | -97*
COc1ccc([C@H]2CC=CC[C@@H](C)Oc3ccccc3C(=O)N(C)[C@H](Cc3ccccc3)C(=O)N2)c(OC)c1 (mixture of isomers) | -79*
Cc1[nH]c(=O)[nH]c(=O)c1CC(=O)N1CCO[C@@H]2CCCC[C@H]21 | 1
COc1ccc(-c2nc3c(s2)CN(C(=O)Nc2cccc(SC)c2)CC3)cc1 | -116*
CC(C)NC1CCc2c(ccc(=O)n2CCN(C)C)C1 (stereo unspecified) | 28
O=C(NCc1ccc(F)cc1)c1c(O)c2ccccc2n(-c2ccccc2)c1=O | 100
C[C@H](CO)N1C[C@H](C)[C@H](CN(C)CC2CCCCC2)OCc2cnnn2CCCC1=O | 181
CCOC(=O)C1CN(S(=O)(=O)c2ccc(C)cc2)c2ccccc2O1 (stereo unspecified) | 43
Cc1ccc(C2CCCN2C(=O)CC2CCN(C(=O)C(C)C)CC2)cc1C (stereo unspecified) | -7
CCOC(=O)N1CCC2(CC1)NC(=O)c1ccccc12 | -1
Cc1nnc(CCNC(=O)c2ccccc2C2CCNC2)s1 (stereo unspecified) | 5
COc1cccc(-c2ccc3c(c2)O[C@H](CN(C)Cc2cccnc2)[C@H](C)CN([C@@H](C)CO)S3(=O)=O)c1 | -39
CC(=O)N1C2CCN(Cc3nccs3)CC2C[C@H]1Cn1cncn1 (stereo partly specified) | -2
CCN1C(=O)CCc2cc(NS(=O)(=O)c3ccccc3Cl)ccc21 | 28
CC(Nc1nc(-c2nnc(-c3ccccc3)o2)nc2ccccc12)c1ccccc1 (stereo unspecified) | -94*

Screening results as filed in PubChem BioAssay.
